# Legend:
# Test in all cases: PBM binding z-score (relative to random genomic background probes); higher = stronger binding; sequences stand for … in GC…GCGATTGACAGCGTAGAATGAAGG
# [1] = test system: FXR:RXRa (NR concentration 270 nM, RXRa partner concentration 90 nM)
# How it was run: (§1)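 Custom Agilent 4×180K protein-binding microarrays carried double-stranded probes. Their 34-nt variable regions held direct-repeat seeds, single-nucleotide variants, half-site ablations and random human genomic background sequences. Arrays were incubated 1 h with ligand-free nuclear receptor dimers in PBS pH 7.4, 2% milk, 0.02% Triton X-100, 1 mM DTT, 0.2 mg/mL BSA and 0.4 mg/ml salmon testes DNA. Antibodies against each partner (one per run) detected binding, and scanned fluorescence was regression-normalized. Binding z-scores use random background probes as reference.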
# [2] = test system: LXRa:RXRa (NR concentration 270 nM, RXRa partner concentration 90 nM)
# How it was run: as §1
# [3] = test system: LXRa homodimer (NR concentration 270 nM)
# How it was run: as §1
# [4] = test system: LXRb:RXRa (NR concentration 270 nM, RXRa partner concentration 90 nM)
# How it was run: as §1
# [5] = test system: LXRb homodimer (NR concentration 270 nM)
# How it was run: as §1
# [6] = test system: PPARa:RXRa (NR concentration 270 nM, RXRa partner concentration 90 nM)
# How it was run: as §1
# [7] = test system: PPARg:RXRa (NR concentration 180 nM, RXRa partner concentration 90 nM)
# How it was run: as §1
# [8] = test system: PPARg:RXRa 270nM:90nM, anti-RXR (NR concentration 270 nM, RXRa partner concentration 90 nM)
# How it was run: as §1
# [9] = test system: PPARg:RXRa 30nM:10nM, anti-RXR (NR concentration 30 nM, RXRa partner concentration 10 nM)
# How it was run: as §1
# [10] = test system: PPARg:RXRa 90nM:30nM, anti-RXR (NR concentration 90 nM, RXRa partner concentration 30 nM)
# How it was run: as §1
Sequence,PBM binding z-score [1],PBM binding z-score [2],PBM binding z-score [3],PBM binding z-score [4],PBM binding z-score [5],PBM binding z-score [6],PBM binding z-score [7],PBM binding z-score [8],PBM binding z-score [9],PBM binding z-score [10]
ATACCAAGGTGATCGTGAGGTCGCTGATACTAAC,1.23,0.653,0.154,0.766,-0.474,1.15,0.701,0.558,-0.172,0.198
ACTATTAGTTGAGACGAGCGCAACCGATAGGTTG,-0.41,-0.534,-0.214,-0.638,-0.159,-0.642,0.477,-0.52,-0.422,-0.414
GGAACGAGGGCATTCGAGTCGATAGCATGGCGAT,0.976,0.293,-0.802,-0.159,-0.384,1.15,0.824,0.495,-0.192,0.0537
TTACCAAGCTGAAGGTCGTTGATCCCTCTGTAGA,1.61,1.68,-0.245,1.04,-0.907,1.03,0.527,2.36,0.492,1.8
CTCGAAAGGTCGTGCTCATGTGAGTATACCAAAC,5.17,3.72,0.36,3.54,0.234,5.08,2.86,3.9,0.836,2.6
GGAGCGAGGGCAAAGTTGATAGCATCTGTCGACG,0.977,0.574,-0.435,0.182,-0.792,2.54,3.16,4.11,2.37,3.6
CCTAGTTGGACAAGGTCACACACGCTATAGGTAC,3.57,3.53,1.48,3.58,0.67,4.1,2.58,2.92,0.968,2.08
CCTTCTGGGCCAAAAAGGTCATTGATGCCGATAA,3.46,4.33,2.97,3.9,0.645,4.48,2.52,3.9,1.16,2.59
GTACCAAGGTGAATAAGTCGTTGATGAGTAGGCG,0.544,0.243,-0.143,-0.0627,-0.489,0.853,0.832,0.279,0.154,-0.268
CCAGACAGGTGAGAAGGTAACTCAACCTCGATTA,-0.191,0.167,0.188,0.347,-0.388,0.894,0.669,0.515,0.064,0.437
CGTCCAAGGTCATAGGAGGTCAGTGCAGACAGAT,7.64,7.34,5.11,6.24,1.16,5.7,5.88,5.67,2.19,4.56
CGTCAAAGTTTAAGGTAACGTAACAGAAAGCAGC,0.503,0.447,-0.218,0.466,-0.063,0.794,0.72,1.11,0.465,0.749
TAGCCTAGGTCAGATCTGGCCAGTATACGCTATA,1.53,1.13,-0.379,0.773,0.0198,1.43,0.793,0.718,-0.145,0.178
CGATCTAGGTCATTGACAGGACAGTGAATAGTAA,4.68,2.86,0.511,2.07,0.134,4.52,6.86,6.06,3.13,5.68
AATACAGGGTCACTAGGCCAGAGGAGGTACGAAT,5.85,4.93,0.963,3.62,1.31,5.54,8.18,6.63,3.82,5.65
ATCGAAAGGTCGTAGGTGAGTATACCCACCCGAA,5.3,4.31,0.335,3.11,0.812,5.14,4.11,4.56,1.68,3.46
TCTTGTAGATCAATAGAGGTTAAGCAAGTGCGCT,0.958,2.62,0.281,1.34,-0.1,2.08,0.0342,1.71,2.75,2.4
CCGACTGGGGCAAACGTTACCATACTCAGTACGA,-0.264,-0.168,-0.00869,-0.27,-0.682,1.61,3.62,4.48,2.27,4.25
AGAACTAGGGCACGCTGAGTTGATAGCAGAGTAG,-0.159,-0.0416,-0.762,-0.394,-0.896,3.01,5.21,4.47,1.85,3.37
ACAGACAGGTGATGAGGGTAACTCAGGCTATCAT,0.367,-0.0236,0.0191,0.0104,-0.517,0.465,0.8,-0.0214,0.142,-0.218
TCGAGTAGGTTAGTCGGGGCATTCTGCCAACATA,-0.351,-0.585,-0.552,0.145,-0.607,0.377,-0.424,0.587,0.946,0.676
AGAATCAGGTTAAGATCAGGGAAACAGAATACAT,0.729,0.662,0.295,0.799,0.474,1.68,1.18,1.05,0.692,0.624
CCGACTTGGGCAAGGTTACCATAACGCACAGCCA,0.05,0.652,-0.339,0.538,-0.76,0.821,0.77,0.417,-0.317,0.00151

# Reference: the supplement of paper PMC6555819
